Most compounds without a hit are left out; they make up all but 2.1% or so of the library.
LMP1 NFkB inh: reduces LMP1-driven NF-kappaB luciferase signal. LMP1-induced NF-kappaB luciferase reporter cells, luminescence. inhibition, % at 12.5 µM. 350,000 tested, 0.69% active. AID 504558; in the data active = inhibition above about 41%; inconclusive = no clear call, values can overlap the other calls
MITF TRPM1 inh: reduces MITF-dependent TRPM1 promoter luciferase signal; SK-MEL-5 TRPM1 promoter luciferase, 24 h; inhibition, % at 12.5 µM; 330,000 tested, 0.83% active; AID 488899;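 active = mean inhibition across replicates of 60% or more, whatever share of single replicates reaches that level; inconclusive = some that reach 60%, reason not given; inactive = mean inhibition across replicates below 60%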
Shn3 3UTR inh: reduces Shn3 3'UTR luciferase signal in osteoblasts | AID 588674 | Clone20 osteoblast Shn3 3'UTR firefly luciferase, 24 h | 360,000 tested, 0.52% active | inhibition, % at 12.5 µM;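 active = mean inhibition of at least 75% with every replicate also reaching 75%; inconclusive = mean inhibition at least 75% but some replicate below; inactive = mean inhibition below 75%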
PAX8 reporter: inhibitors of PAX8 transcriptional activity in RMG-I cells. RMG-I TPO-luciferase reporter, SteadyGlo, 24 h. 360,000 tested, 1.2% active. inhibition, % at 12.6 µM. AID 652154;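 active = mean replicate inhibition at least 60% with every replicate also reaching 60%; inconclusive = only one of the two criteria is met; inactive = mean below 60% and not all replicates reaching 60%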;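 also: luciferase light reporting Pax8 driven TPO promoter activity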
aSyn 5UTR inh: 5' untranslated region of α-synuclein, MLPCN primary screen. inhibition, % (tested at 7.5 µM). 300,000 tested, 0.82% active. AID 1813. alpha-synuclein 5'UTR reporter, inhibitor activity; in the data active = inhibition above about 60%; inconclusive = no clear call, values can overlap the other calls;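 also: H4 neuroglioblastoma cells stably carrying SNCA 5'UTR luciferase fusion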
A number is an active result; . = inactive; ? = inconclusive; / = not tested or not shown; ! = not active in a repeat.

SMILES | LMP1 NFkB inh | MITF TRPM1 inh | Shn3 3UTR inh | PAX8 reporter | aSyn 5UTR inh
CCn1c(=O)c2c(cnn2C)c2ccccc21 | 46.7 | . | . | . | .
CC(C)CC#Cc1ccc2c(c1)O[C@@H](CN(C)S(=O)(=O)c1ccc(F)cc1)[C@H](C)CN([C@H](C)CO)S2(=O)=O | / | / | / | 67 | /
Cc1ccc2[nH]c(=O)c(C3C(C#N)=C(N)Oc4c3ccc3cccnc43)cc2c1 (stereo not drawn) | . | . | . | / | 75
Nc1c(N(CCC2=CCCCC2)C(=O)COc2ccc(F)cc2)c(=O)[nH]c(=O)n1Cc1ccccc1 | . | 92 | . | / | /
COc1ccc2c(c1)OC/C(=C/c1cccs1)C2=O | . | . | . | 112 | .
O=C1C=C(NCCN2CCOCC2)C(=O)c2cnccc21 | / | / | / | / | 131
Nc1ccc(S(=O)(=O)NNC(=O)C(=O)NNc2ccccc2)cc1 | . | . | . | . | .
Cc1ccc(C(=O)Nc2nc3ccccc3[nH]2)cc1 | 63.4 | 73.2 | . | 80.6 | 68.1
CCC(C)(C)NC(=O)c1cc(C(=O)OC)cc([N+](=O)[O-])c1 | . | . | . | . | .
COc1ccc(/C=N/Nc2nc(C)nc(N)n2)cc1 | . | . | . | . | .
CCOC(=O)C1=CCN(S(=O)(=O)c2ccc(F)cc2)C1c1ccc(C)cc1 (stereo not drawn) | / | / | . | . | /
COc1cc2c(cc1NC(=O)C(Cl)Cl)-c1ccc(NC(=O)C(Cl)Cl)cc1C2 | . | 74 | . | 79 | /
CC(C)CCNCC(O)CON=C1c2ccccc2-c2ccccc21 (stereo not drawn) | . | . | . | . | 86
CC(C)NC(=O)Nc1ccc2c(c1)C(=O)N(C)[C@@H]1CC[C@@H](CC(=O)NCC(F)(F)F)O[C@H]1CO2 | / | / | / | . | /
Cc1cn([C@@H](CCCCNC(=O)OC(C)(C)C)C(=O)NCCCCCCCCCCC(=O)N2CCN(C(=O)OC(C)(C)C)CC2)nn1 | . | 65 | 90 | / | /
CCCn1c(SCC(=O)Nc2ccc(Cl)cc2F)nc(O)cc1=O | . | / | . | . | /
COc1ccc(CNC(=O)c2cc3c(C)nc4ccccc4c3o2)c(OC)c1 | / | / | 90 | / | .
C(=N\Nc1nc2ccccc2[nH]1)/c1cccc2nccnc12 | 47 | . | . | . | 67
O=C(NCCN1C(=O)S/C(=C\c2ccc(OC(F)F)cc2)C1=O)c1cnccn1 | . | . | . | 128 | .
COc1ccc(CCNc2ncnc3sc(C)cc23)cc1OC | . | . | 89 | . | 77
CCN1[C@@H]2Cn3c(ccc(/C=C/c4ccccc4)c3=O)[C@H]1[C@@H](C(=O)NCc1ccccn1)[C@@H]2CO | / | / | / | . | /
COc1ccc(NC(=O)Nc2ccc3c(c2)CC(=O)N([C@H](C)CO)C[C@H](C)[C@H](CN(C)Cc2ccc(Oc4ccccc4)cc2)O3)cc1 | / | / | / | . | /
Cc1ccc(C(=O)Nc2cccc(C(=O)N/N=C/c3ccccc3F)c2)cc1 | 59 | . | . | . | .
C(=N\NCc1ccccc1)/c1ccc2ncccc2c1 | / | / | . | . | .
O=C(Cn1nc(-c2cccc(Cl)c2)ccc1=O)Nc1ccccc1Br | . | . | . | . | .
SMILES | LMP1 NFkB inh | MITF TRPM1 inh | Shn3 3UTR inh | PAX8 reporter | aSyn 5UTR inh
COCCCn1[nH]c2c3c(ccc2c1=O)C(=O)c1ccccc1C3=O | . | 60.7 | . | / | .
O=C(/C=C1\NC2(CCCC2)Cc2ccccc21)C(=O)N/N=C/c1ccccc1O | 44 | . | 91 | . | 74
COc1ccc(S(=O)(=O)N(C)C[C@H]2Oc3ccc(NC(=O)CCCCCC(=O)Nc4ccccc4N)cc3CC(=O)N([C@@H](C)CO)C[C@@H]2C)cc1 | / | / | / | . | /
CCCN(CCC)CCNC(=O)c1cc2c(-c3ccc(Cl)cc3)nn(C)c2s1 | . | . | . | . | .
C[C@@H]1CN([C@@H](C)CO)C(=O)CCCn2nncc2CO[C@@H]1CN(C)C(=O)Nc1ccc(-c2cccs2)cc1 | . | / | . | . | /
C/C(=N\OCC(=O)NCC(F)(F)F)c1cc2ccccc2o1 | . | . | . | 84 | .
Nc1ccccc1C#CC(=O)c1ccccc1 | . | 92.7 | 99.2 | . | .
Fc1ccc2cc(-c3cccnc3)ncc2c1 | . | . | . | . | /
CC[C@H]1CN2CCc3cc(OC)c(OC)cc3C2C[C@@H]1C[C@H]1NCCc2cc(OC)c(OC)cc21 (stereo partly drawn) | 88 | 76 | 97 | 111 | /
CC(C)c1ccc(/C=C2\SC(=S)N(CCC(=O)N3CCCCC3CCO)C2=O)cc1 (stereo not drawn) | . | 76 | . | . | .
C#CCNC(=O)C1=C[C@@H](c2ccc(C#C)cc2)[C@H](CCCO)[C@@H](OCC)O1 | . | . | . | . | .
